From PubChem BioAssay AID488840 (Broad Institute, 2010)
Among all 1,400 compounds or so, about 45 (3%) were called active.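 How the source made its calls: active means half-maximal dose of signal decrease from fit no higher than ten times the top valid tested dose; inconclusive means fit invalid, or curve flat with 30 to 70% inhibition; inactive means the rest.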 Not all results are given here. Entries with a potency or affinity are not part of this list.

The compounds below were run against Lysine-specific demethylase 4A (Homo sapiens) (UniProt O75164) (assay: JMJD2A histone demethylase inhibitors, dose response, selectivity assay for GASC-1 inhibitor project, biochemical, DELFIA europium, cherry-picked samples (AID 488840;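 further: europium signal reports the dimethyl H3K9 product detected by antibody so inhibitors lower it; 0% = median of neutral control wells and -100% = median of positive control wells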)). Conditions: GST-JMJD2A(1-420) H3K9me3 demethylation; series mostly up to 6 µM; activity change, negative = inhibition: at the top concentration.
Chain of Lysine-specific demethylase 4A (Homo sapiens) (O75164 whole entry, looked up): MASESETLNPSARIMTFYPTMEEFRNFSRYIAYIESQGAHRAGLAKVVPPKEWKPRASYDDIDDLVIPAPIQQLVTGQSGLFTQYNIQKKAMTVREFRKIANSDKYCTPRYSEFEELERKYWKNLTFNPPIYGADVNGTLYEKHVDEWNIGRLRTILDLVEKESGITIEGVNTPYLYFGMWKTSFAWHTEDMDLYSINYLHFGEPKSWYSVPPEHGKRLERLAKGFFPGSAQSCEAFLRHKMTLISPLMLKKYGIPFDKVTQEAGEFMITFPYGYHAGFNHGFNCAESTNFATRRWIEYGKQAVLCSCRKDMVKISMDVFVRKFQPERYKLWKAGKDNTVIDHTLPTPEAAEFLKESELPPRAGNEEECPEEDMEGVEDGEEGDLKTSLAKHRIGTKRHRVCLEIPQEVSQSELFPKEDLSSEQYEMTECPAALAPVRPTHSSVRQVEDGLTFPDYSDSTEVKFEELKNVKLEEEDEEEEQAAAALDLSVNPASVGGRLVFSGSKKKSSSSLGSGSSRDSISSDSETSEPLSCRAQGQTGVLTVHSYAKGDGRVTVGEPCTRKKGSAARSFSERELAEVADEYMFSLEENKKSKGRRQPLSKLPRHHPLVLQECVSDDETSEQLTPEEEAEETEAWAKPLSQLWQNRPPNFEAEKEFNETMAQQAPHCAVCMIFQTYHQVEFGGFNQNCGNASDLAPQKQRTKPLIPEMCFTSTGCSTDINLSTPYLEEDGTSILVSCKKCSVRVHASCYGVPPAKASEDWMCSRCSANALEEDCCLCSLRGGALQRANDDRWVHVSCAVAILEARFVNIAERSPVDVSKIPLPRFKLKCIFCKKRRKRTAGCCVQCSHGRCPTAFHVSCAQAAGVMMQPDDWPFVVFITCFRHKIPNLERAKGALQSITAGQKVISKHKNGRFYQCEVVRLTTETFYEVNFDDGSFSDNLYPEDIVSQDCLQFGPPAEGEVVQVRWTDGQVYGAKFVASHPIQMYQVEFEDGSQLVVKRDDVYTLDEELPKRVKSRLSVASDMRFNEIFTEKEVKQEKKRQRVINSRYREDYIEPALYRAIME

Activity change, negative = inhibition, inactive:
COc1ccc(S(=O)(=O)N(C)C[C@H]2Oc3ccc(NC(=O)Cn4cnnn4)cc3C(=O)N([C@H](C)CO)C[C@@H]2C)cc1 -2.83%, C=CCNCCOc1cccc(Br)c1 -3.77%, O=C(NCc1ccccn1)c1cn(Cc2ccccc2)nn1 -6.48%, CC(=O)Nc1ccc(NC(=O)Cn2cnc3c(cnn3C(C)(C)C)c2=O)cc1 -13.6%, Cc1ccc(S(=O)(=O)N2[C@@H](c3ccc(C#N)cc3)C(C(=O)O)=C[C@H]2C(C)(C)C)cc1 -3.84%, CC[C@@]1(C(=O)OC)N[C@H](CN(C)C(=O)Nc2ccc(Cl)cc2)[C@@H]2C(=O)N(Cc3ccccc3)C(=O)[C@@H]21 3.72%, O=C(c1cc2ccccc2oc1=O)N1CCN(CCc2ccccc2)CC1 1.84%, Cc1cccc(OCc2nnc(SCC(=O)Nc3cccc(C(=O)N4CCOCC4)c3)o2)c1C -0.255%, N=c1n(CC(=O)c2cccc([N+](=O)[O-])c2)c2ccccc2n1Cc1ccccc1 1.29%, Nc1cccc(C(=O)Nc2ccco2)c1 -3.86%, COc1cc2[nH]c(=O)n(CCCCCC(=O)NCCCN3CCCC3=O)c(=O)c2cc1OC 1.66%, CC(=O)c1sc(NC(=O)c2ccc(C)cc2)nc1C -7.38%, Cc1ccc(CNC(=O)Cc2ccc(-c3ccccc3)cc2)cc1 6.79%, CCN1CCC(=NNC(=O)c2ccc(C)c([N+](=O)[O-])c2)CC1 0.261%, Cc1ccc(C2CC(c3ccccc3)=NN2C(=S)Nc2ccccc2)o1 (stereo not drawn) 3.02%, CC(C)C[C@H](NC(=O)N1CCCCCC1)C(=O)O 0.718%, O=C(NNC(=O)c1cccs1)c1ccc([N+](=O)[O-])cc1 -5.67%, CC1=NN(C(N)=S)C(=O)C1N=Nc1c(C)cc(C)cc1C (stereo not drawn) 3.02%, C=CCn1c(O)c(N=Nc2ccccc2C)c2ccccc21 -6.46%, Cc1ccccc1CNc1nnnn1C -0.727%, COC(=O)c1cc(NC(=O)CSc2nncn2C)cc(C(=O)OC)c1 0.678%, COC(C/C=C\[C@H](O)[C@H](C)OCc1ccccc1)OC 2.1%, CC(C)(C)OC(=O)C[C@@H]1C/C=C\C[C@H](CC(=O)N[C@H](CO)Cc2ccccc2)C(=O)N[C@@H](Cc2ccccc2)COC1=O 0.0527%, C[C@H](CO)N1C[C@H](C)[C@@H](CN(C)Cc2ccc(Cl)c(Cl)c2)Oc2c(NS(=O)(=O)c3cn(C)cn3)cccc2C1=O -0.723%, CCOCCCNC(=O)c1c[nH]c2ccc(C)cc2c1=O 0.456%, Cc1ccccc1CN1C(=O)C(O)(CC(=O)c2ccncc2)c2ccccc21 (stereo not drawn) -4.55%, Cc1ccc(CNC(=O)[C@@H](NC(=O)Cc2ccccc2)C(C)C)cc1 2.23%, O=C(Cc1ccccc1)NC1(O)C(=O)c2ccccc2C1=O -4.47%, COc1ccc(OC)c(/C=C2\SC(=S)N(Cc3cccnc3)C2=O)c1 0.643%, COc1ccc(OCC(=O)N/N=C/C(C)=C/c2ccco2)c(Br)c1 -1.99%, COc1ccccc1N1CCN(C(=O)CSc2nc(C)cc(=O)[nH]2)CC1 -2.92%, COc1ccc(-c2nnc(SC(C)C(=O)NCc3ccc4c(c3)OCO4)n2Cc2ccco2)cc1 (stereo not drawn) 5.3%, CCN(CC)C(=O)N1CCc2ccccc2C1CN1C(=O)c2ccccc2C1=O (stereo not drawn) -1.77%, C=CCc1c(C)nc(SC(C)C)[nH]c1=O -9.55%, O=C(Cn1cnc2c(OCc3ccccc3)ncnc21)N1CCN(c2ccccn2)CC1 -3.78%, CC(C)(O)[C@H](O)Cc1cc2ccc(=O)oc2cc1O[C@@H]1O[C@H](CO)[C@@H](O)[C@H](O)[C@H]1O -0.509%, CC(=O)c1ccc(O[C@@H]2O[C@H](CO)[C@@H](O)[C@H](O)[C@H]2O)cc1 -4.17%, COC(C(=O)Nc1ccc(NC(=O)C(OC)c2ccccc2)cc1)c1ccccc1 (stereo not drawn) 3.15%
